Only some compounds are listed: those with a hit (about 2.3% of all), similar ones and a draw of the others.
M1 PAM parental: nonselective activator or artifact in parental CHO-K1 calcium assay | activation, % at 3 µM | ATP EC20, Fluo-8 calcium fluorescence; 0% at ATP EC20, 100% at ATP max | hit rate 0.02% among 360,000;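 active = activation above the run cutoff, the mean activation of all test compounds plus 3 SD, cut at about 40% in these data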;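 also: peak over basal fluorescence ratio in a 140 s read after ATP addition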
M1 PAM: potentiates human M1 receptor response to acetylcholine; CHO-K1 hM1, Fluo-8 calcium fluorescence, ACh EC20; 0% = ACh EC20, 100% = maximal ACh; activation, % at 3 µM; hit rate 0.088% among 360,000; AID 588819; in the data active = activation above about 19%, passing the limit was not always enough
Target sequence (P11229 whole entry, looked up): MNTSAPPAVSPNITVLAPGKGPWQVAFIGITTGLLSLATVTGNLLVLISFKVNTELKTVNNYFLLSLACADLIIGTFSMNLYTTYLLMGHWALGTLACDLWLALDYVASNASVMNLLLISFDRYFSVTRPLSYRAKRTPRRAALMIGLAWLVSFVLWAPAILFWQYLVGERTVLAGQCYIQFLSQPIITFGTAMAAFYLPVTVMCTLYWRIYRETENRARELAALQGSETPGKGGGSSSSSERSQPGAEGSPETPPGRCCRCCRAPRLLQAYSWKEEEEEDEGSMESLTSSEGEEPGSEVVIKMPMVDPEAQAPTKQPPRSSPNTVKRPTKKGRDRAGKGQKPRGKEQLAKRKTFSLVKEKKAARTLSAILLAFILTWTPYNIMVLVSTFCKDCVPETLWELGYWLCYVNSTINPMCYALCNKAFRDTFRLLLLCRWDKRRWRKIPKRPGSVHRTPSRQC
CHO-K1 Ca ag: nonselective activator or artifact in parental CHO-K1 cells; hit rate 0.48% among 360,000; AID 602248; activation, % at 3 µM; Fluo-8 calcium fluorescence; scaled to maximal ATP response, vehicle zero; in the data active = activation above about 15%;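 also: untransfected CHO-K1 host cells lacking M1 receptor as counterscreen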
CHRM1 antagonist: antagonists of human M1 muscarinic receptor. P11229. CHO-K1 hM1, Fluo-8 calcium fluorescence, ACh EC80 antagonist. inhibition, % at 3 µM. hit rate 1.3% among 360,000;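 active = percent inhibition above its own plate's cutoff, namely the mean of that plate's compound wells plus 3 SD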;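 also: peak over basal fluorescence ratio during 140 s after agonist addition; 0% = ACh EC80 plus DMSO and 100% = DMSO alone without agonist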
CHRM1 agonist: activates human CHRM1 receptor; P11229; CHO-K1 hM1, Fluo-8 calcium fluorescence, agonist mode; 0% DMSO, 100% acetylcholine EC100; activation, % at 3 µM; hit rate 0.33% among 360,000;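 active = activation above the run's mean compound activation plus 3 SD, cut at about 16% in these data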;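 also: peak over basal fluorescence ratio within a 140 s kinetic read after compound addition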
CHO-K1 Ca antag: counter-screen for M1 antagonists: effect in parental CHO-K1 cells | ATP-induced calcium, Fluo-8 fluorescence | AID 602250 | hit rate 0.6% among 360,000 | inhibition, % at 3 µM;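 active = inhibition above a per-plate cutoff, the plate's mean sample inhibition plus 3 SD, cut at about 24% in these data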;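 also: 0% = DMSO plus EC80 ATP and 100% = DMSO alone without ATP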
* hit, by the source's call.

SMILES	M1 PAM parental	M1 PAM	CHO-K1 Ca ag	CHRM1 antagonist	CHRM1 agonist	CHO-K1 Ca antag
CCOC(=O)C1CCN(C2=C(NS(=O)(=O)c3ccc(Cl)cc3)C(=O)c3ccccc3C2=O)CC1	11	-14	1	12	30*	-4
O=C(O)c1ccc2c(c1)S(=O)(=O)c1cc(N3CCN(c4ncccn4)CC3)ccc1C2=O	22	5	1	-6	-2	-16
Cc1ccc(S(=O)(=O)N2CCOC2CNC(=O)C(=O)NCC(C)C)cc1 (stereo not given)	1	24*	1	-29	3	-11
COCCCNC(=O)c1ccccc1Sc1ccc(NC(C)=O)nc1	-14	4	0	-2	-6	24*
COc1ccc(Cc2nnc(NC(=O)Nc3ccc(C)cc3)s2)cc1OC	-12	10	0	-10	0	13
CC(=O)c1cccc(NC(=O)Nc2ccc3c(c2)N(C)C(=O)CS3)c1	-1	-18	15	35*	5	8
COc1ccc(NS(=O)(=O)c2ccc(N3CCOCC3)c(N)c2)cc1	-7	-14	13	31*	6	13
O=C(NCCCN1CCOCC1)c1ccc2c(c1)N(Cc1c(F)cccc1Cl)C(=O)CS2	-13	-33	2	100*	-11	-1
CCC(C)N(CCNC(=O)CC1Oc2ccc(C)cc2NC1=O)C1CCCCC1 (stereo not given)	-3	-35	0	101*	-14	-2
COc1cccc(N2CC(C(=O)Nc3nnc(SCc4ccccn4)s3)CC2=O)c1 (stereo not given)	25	-5	2	11	-2	-14
CCCCn1c(-c2csc3c2CCC(C)C3)n[nH]c1=S (stereo not given)	22	-21	1	47*	-8	-16
COc1ccccc1NC(=O)C(C)N(C)Cc1ccc(Cl)s1 (stereo not given)	48*	5	0	-8	-4	-16
Cc1nn(C)cc1S(=O)(=O)N1CCCCC1C (stereo not given)	17	12	1	-10	-2	-3
CCN(c1ccccc1)S(=O)(=O)c1ccc(NC(=O)c2nc(S(C)(=O)=O)ncc2Cl)cc1	-9	-9	6	35	1	18
COc1ccc(C(=O)c2cnc(/N=C/N(C)C)s2)cc1	-8	9	0	5	0	33*
CCOC(=O)C1CCCN(c2ncnc3c2oc2ccccc23)C1 (stereo not given)	-8	-11	4	21	0	24*
CN1CCN(c2ccc(NC(=S)NC(=O)c3cccc4c(Cl)cccc34)cc2)CC1	-18	-30	0	37*	-13	7
Cc1ccccc1C(=O)NNC1CC(=O)N(c2ccc3c(c2)OCCO3)C1=O (stereo not given)	-16	-7	0	11	-2	28*
CCc1cccc(CC)c1NC(=S)N1CCn2cccc2C1c1cccnc1 (stereo not given)	1	8	0	-8	-7	5
O=C(NC12CC3CC(CC(C3)C1)C2)N1CCN(C(=O)c2ccco2)CC1	20	8	0	-6	-10	-6
COCCCNc1c2c3c(cccc3[nH]c1=O)C(=O)c1ccccc1-2	-16	-31	285*	71*	264*	56*
O=C(NCc1cc(Cl)cc(Cl)c1)c1csc([C@@H]2C[C@H](O)[C@@H](CO)O2)n1	-10	4	1	-6	2	1
O=C(COc1ncnc2ccccc12)Nc1cc([N+](=O)[O-])ccc1F	6	4	17*	-5	-1	3
O=C(CCC1CCN(C(=O)c2ccco2)CC1)NCc1ccc(F)cc1	14	3	0	-2	-6	-11
CC1(C(=O)NS(=O)(=O)c2ccc(F)cc2F)CCN1C(=O)Cc1ccccc1 (stereo not given)	-10	-6	0	3	-4	5
COc1ccc(-n2c(COc3cccc4ccccc34)nnc2SC(C)C(=O)O)cc1 (stereo not given)	-6	5	-1	4	-11	32*
O=C1C[C@H](NC(=O)OCc2ccccc2)CO1	-2	-4	0	-6	-2	-4
COC(=O)c1cc2c(cc1Cl)N1CCCCCC1=NS2(=O)=O	-21	-3	0	9	-2	24*
C=CCNC(=O)c1oc2ccc(S(=O)(=O)N3CCC4(CC3)OCCO4)cc2c1C	4	3	1	0	0	-7

Screens (PubChem BioAssay)
